Source: PubChem
Hits are enriched below; roughly 3.1% of the tested compounds scored in any of these assays.
GLS inhibitor: qHTS for Inhibitors of Glutaminase (GLS). Potency, µM (top dose mostly 45.5 µM), usual class: inhibitors. GLS enzymatic activity, qHTS titration. hit rate 0.21% among 410,000
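Enzyme dispensed in phosphate buffer (45 mM, pH 8.2, 0.02% Tween-20), compounds pinned in, then 1 mM L-glutamine solution and the glutamate oxidase–HRP–Amplex Red mix added; fluorescence read immediately and again after 30 min at room temperature.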
VDR inh: Inhibitors of the vitamin D receptor (VDR): qHTS | Vitamin D3 receptor (Homo sapiens), P11473 | VDR-SRC2-3 peptide fluorescence polarization, 2 h | Potency, µM, actives largely listed as inhibitors | hit rate 0.93% among 400,000 | AID 504847, 2011
Target sequence (P11473 whole entry, looked up): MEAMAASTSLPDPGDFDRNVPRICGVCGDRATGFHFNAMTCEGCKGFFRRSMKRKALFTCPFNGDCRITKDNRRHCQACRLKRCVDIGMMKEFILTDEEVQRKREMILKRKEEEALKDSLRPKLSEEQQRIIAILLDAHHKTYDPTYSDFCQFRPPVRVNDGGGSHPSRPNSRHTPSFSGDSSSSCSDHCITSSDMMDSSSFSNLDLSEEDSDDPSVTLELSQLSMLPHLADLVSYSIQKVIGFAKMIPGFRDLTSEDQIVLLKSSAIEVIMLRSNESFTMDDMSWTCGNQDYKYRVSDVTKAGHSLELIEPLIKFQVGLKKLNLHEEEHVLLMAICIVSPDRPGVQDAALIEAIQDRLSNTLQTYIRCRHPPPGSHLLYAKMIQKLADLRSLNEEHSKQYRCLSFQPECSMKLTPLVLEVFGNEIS
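Two reagent solutions held at 4 deg C in the dark were dispensed, compounds pinned at 23 nl, and the mixture incubated 2 h at room temperature. Read-out: fluorescence polarization of VDR–SRC2-3 peptide binding.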
PI4K2A inh: qHTS for small molecular inhibitors of PI4K2A; Phosphatidylinositol 4-kinase type 2-alpha (Homo sapiens), Q9BTU6; purified PI4K2A, ADP-Glo luminescence, 1 h; stronger effect = lower value; activity change, negative = inhibition, % at 76.9 µM; hit rate 0.13% among 420,000; AID 1346378, 2018; in the data active = activity change below about -50%; inconclusive = mostly about -30% to -49%
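In this quantitative HTS, ADP production by PI4K2A was quantified luminescently after 1 h at ambient temperature; 100 microM adenosine served as plate-quality control.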
KAT2A inh: qHTS Assay for Inhibitors of GCN5L2. Histone acetyltransferase KAT2A (Homo sapiens), Q92830. GCN5L2 HAT assay, ThioGlo1 CoA-SH fluorescence. Potency, µM (series often up to 58.9 µM), most hits filed as inhibitors. hit rate 0.21% among 390,000
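Preincubate 20nM GCN5L2 with compound 15 min, RT → add 50uM ThioGlo1 + 75uM H3(1-25) + 70uM acetyl-CoA → read fluorescence 0 and 20 min. Primary qHTS; fluorescent artifacts likely.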
PLK1 PBD block: qHTS for Inhibitors of PLK1-PDB (polo-like kinase 1 - polo-box domain): Primary Screen | Potency, µM, usual class: inhibitors | AID 720504, 2013 | Plk1 PBD binding of FITC phosphopeptide, fluorescence polarization | hit rate 2.8% among 360,000; note: series mostly up to about 57 µM; nearly all actives have a fitted effect of over 65% in size
TbPYK confirm: qHTS of Trypanosoma Brucei Inhibitors: Confirmatory Assay for Cherry-picked Compounds. shares compounds with PLK1 PBD block. recombinant TbPYK, Kinase-Glo ATP luminescence. Potency, µM (highest dose often 76.9 µM), actives largely listed as inhibitors. hit rate 67% among 890. AID 720569, 2013; note: nearly all actives have a fitted effect of over 70% in size
TbPYK ADP-Glo: qHTS of Trypanosoma Brucei Inhibitors: Orthogonal Assay for Cherry-picked Compounds; hit rate 62% among 890; recombinant TbPYK, ADP-Glo luminescence, 60 min; shares compounds with PLK1 PBD block; Potency, µM (top dose mostly 76.9 µM), hits mostly inhibitors; note: nearly all actives have a fitted effect of over 75% in size
Large screens that a line does not name were inactive (follow-up assays come after a bar, where shown). Unless noted, calls come from the whole dose curve; as a rule, active = well fitted curve in the direction sought with a large enough effect; inconclusive = small, poorly fitted or top-dose-only effect, or another doubt; inactive = no such curve, though single readings can be large; an effect the other way counts as inactive or inconclusive.

CC(=O)c1cc2c(cc1F)C(C)(C)CCC2(C)C	none (no result: KAT2A inh)
CC1=C/C(=C(/c2cc(C)c(O)c(Br)c2)c2ccccc2S(=O)(=O)O)C=C(Br)C1=O	PI4K2A inh inconclusive, PLK1 PBD block inconclusive | TbPYK confirm 22µM | TbPYK ADP-Glo inactive
C1=CC2c3ccccc3NC(c3ccncc3)C2C1 (centres undefined)	VDR inh inconclusive, PLK1 PBD block inconclusive | TbPYK confirm 18µM | TbPYK ADP-Glo 16µM
CCN(CC)C(=O)c1sc2nc(N3CCOCC3)c3c(c2c1N)CCCC3	PLK1 PBD block inconclusive | TbPYK confirm 7.9µM | TbPYK ADP-Glo 4.5µM
O=C(NCCc1ccc(O)c(O)c1)C1COc2ccccc2O1 (centres undefined)	GLS inhibitor inconclusive | TbPYK confirm 17.8µM | TbPYK ADP-Glo 17.8µM
Cc1cc(/C=C2/C(=N)N3C(=NC2=O)SN=C3S(C)(=O)=O)c(C)n1-c1ccc(F)cc1	PLK1 PBD block inconclusive
C[C@H]1O[C@H](O[C@H]2[C@H](O[C@@H]3CC[C@@]4(C)C(CC[C@]5(C)C4CC=C4[C@@H]6CC(C)(C)CC[C@]6(C(=O)O[C@@H]6O[C@H](CO)[C@@H](O)[C@H](O)[C@H]6O)CC[C@]45C)C3(C)C)O[C@H](C(=O)O)[C@@H](O)[C@@H]2O)[C@@H](O)[C@@H](O)[C@@H]1O (some centres undefined)	GLS inhibitor inconclusive
CCC(C(=O)Nc1ccccc1N1CCCC1)c1cccc(OC)c1 (centres undefined)	none (no result: GLS inhibitor, VDR inh, KAT2A inh, PLK1 PBD block)
O=C(CCN1CCc2ccccc2C(c2ccccc2)C1)c1ccc2c(c1)OCCO2 (centres undefined)	GLS inhibitor inconclusive, VDR inh inconclusive, PLK1 PBD block 3µM | TbPYK confirm inconclusive | TbPYK ADP-Glo inconclusive
CC(C)(C)C(=O)N1CCC2CC1c1cc(-c3ccc4c(c3)OCO4)ccc12 (centres undefined)	none (no result: VDR inh, KAT2A inh)
Cc1cc(N2CCOCC2)ccc1/C=C1/SC(=O)NC1=O	none | TbPYK confirm inconclusive | TbPYK ADP-Glo 39.8µM
Cn1c(SCc2ccc(C(C)(C)C)cc2)nnc1-c1ccco1	none (no result: GLS inhibitor, VDR inh, KAT2A inh, PLK1 PBD block)
O=C(CSc1ccc(F)cc1)NC(=O)c1ccccc1	none (no result: VDR inh, KAT2A inh)
CC(C)(C)c1cc(C(=S)N2CCN(CCO)CC2)cc(C(C)(C)C)c1O	VDR inh 39.8µM, PLK1 PBD block 9.47µM | TbPYK confirm 3.55µM | TbPYK ADP-Glo 7.94µM
CC(=O)c1ccc(NC(=O)CSc2nnc(-c3ccco3)c(-c3ccco3)n2)cc1	VDR inh 22.4µM, PI4K2A inh inconclusive, KAT2A inh inconclusive, PLK1 PBD block 13.4µM | TbPYK confirm 28.2µM | TbPYK ADP-Glo 31.6µM
Cc1ccc(S(=O)(=O)NNc2ccccc2)c(C)c1	VDR inh inconclusive, KAT2A inh inconclusive, PLK1 PBD block 21µM | TbPYK confirm 16µM | TbPYK ADP-Glo inconclusive
CCCCC#Cc1ccccc1CC(=O)Nc1ccccc1	none
O=C(CSc1nnc(-c2ccco2)c(-c2ccco2)n1)c1ccccc1	VDR inh inconclusive, PLK1 PBD block 16.8µM | TbPYK confirm 14.1µM | TbPYK ADP-Glo 20µM
Cc1ccc(C)c(NC(=O)CCN2C(=O)c3ccccc3Sc3ncccc32)c1	none (no result: PLK1 PBD block)
N/C(=N/OC(=O)c1ccccc1Cl)c1nonc1N	PI4K2A inh -53.5 | TbPYK confirm 25.1µM | TbPYK ADP-Glo inactive
CC1=CC(=O)C=CC1=Nc1ccc(N(C)C)cc1	PI4K2A inh inconclusive, PLK1 PBD block inconclusive (no result: VDR inh, KAT2A inh) | TbPYK confirm 22.4µM | TbPYK ADP-Glo inactive
CCCN1Cc2cccc(C(=O)Nc3cc(C)cc(C)c3)c2C1=O	none (no result: PLK1 PBD block)
CCOC(=O)C(=O)N=Nc1c(O)n(C)c2ccccc12	none
Cc1ccc(NC(=O)c2ccc(Cl)c(N3C(=O)C=CC3=O)c2)cc1	VDR inh 17.8µM, KAT2A inh 17.8µM, PLK1 PBD block 3.36µM | TbPYK confirm 5.62µM | TbPYK ADP-Glo 12.6µM
